# Test results from publication PMC7819943, “Rice protein-binding microarrays: a tool to detect cis-acting elements near promoter regions in rice”.
# Whole data set: some 68,000 sequences, median “fluorescence intensity (a.u.)” near 9,100, cut for the highest 2% near 16,000. Shown is part of a subset that was picked to be rich in the highest values.
# Biological target: OsWRKY34 (Oryza sativa, UniProt Q0JBA9 1-250)
# Assay: protein-binding microarray (RPBM); PBS, 2% BSA, 51.3 ng/ul salmon testes DNA, 50 uM zinc acetate, 200 nM TF, 25 C, 1 h; high values mean tight binding
# Settings: protein: recombinant; tags: N-terminal polyhistidine and DsRed monomer fusion (pET32a); label: CyDye5-dUTP incorporated in the synthesized complementary strand; 3' TTTTT single-stranded linker to array surface; dsDNA, one strand shown
# How it was run: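 Ni–NTA purification followed expression in E. coli BL21-CodonPlus of transcription factors fused N-terminally to a polyhistidine tag and DsRed. At 200 nM in PBS with 2% BSA, salmon testes DNA and 50 µM zinc acetate, the protein was incubated for 1 h at 25 °C with a custom Agilent array that had been primer-extended with Cy5-dUTP and blocked with 2% BSA. After washing, the array was read on an Axon 4000B scanner. The binding signal is per-feature fluorescence intensity in arbitrary units.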
# Sequence of OsWRKY34 (Q0JBA9 entry or part of it): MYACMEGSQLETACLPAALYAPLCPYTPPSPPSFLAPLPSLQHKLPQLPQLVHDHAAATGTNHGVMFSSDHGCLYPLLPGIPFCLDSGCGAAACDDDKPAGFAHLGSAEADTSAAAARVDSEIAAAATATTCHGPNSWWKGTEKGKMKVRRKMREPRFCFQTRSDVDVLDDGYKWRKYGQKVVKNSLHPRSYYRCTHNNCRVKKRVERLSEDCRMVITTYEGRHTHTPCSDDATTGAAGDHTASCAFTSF
row,Sequence,binding signal
1,GCCTGCTATTGTACCTGCTTTAATATAGCCAACCTACTATCGGAGTCACCTAGTGCAG,8330 fluorescence intensity (a.u.)
2,AATGTTTGACGCCGTTGACTTTTTTAAAAATGTTTGGCCGCGGAGTCACCTAGTGCAG,29800 fluorescence intensity (a.u.)
3,AACCCACCTATCTTGTTTTCCACGTGTACGCTTTTCAAACCGGAGTCACCTAGTGCAG,19200 fluorescence intensity (a.u.)
4,AATGTGGTGGTGGTGGTGGTGAACGGAGGAGGGAGGGAGCCGGAGTCACCTAGTGCAG,13000 fluorescence intensity (a.u.)
5,TGGTCTGGCAGTTTTTGAGACGGGGAGTTGACTCAGATATCGGAGTCACCTAGTGCAG,9260 fluorescence intensity (a.u.)
6,CCACCTCGTTTTATGTAAAACACTTAATCTTCAACTTCAGCGGAGTCACCTAGTGCAG,8860 fluorescence intensity (a.u.)
7,CGTTCCTTGGTATTCTCCCTCGTGGTGTAAATGTACGTATCGGAGTCACCTAGTGCAG,9740 fluorescence intensity (a.u.)
8,ACCTTGGACAACTGACTTCTCTACAGACATTAACCTTTTTCGGAGTCACCTAGTGCAG,8730 fluorescence intensity (a.u.)
9,CTCTGCACGTTTCTTTCCCCTAACAAATACATGTACACACCGGAGTCACCTAGTGCAG,9590 fluorescence intensity (a.u.)
10,GGTGGTGGTGTGAGAGCAGTAGACAGGTTTTTCTTGGGGACGGAGTCACCTAGTGCAG,8280 fluorescence intensity (a.u.)
11,GAAGCTTCGGGAGTGGTGGTGGGTTGCGGCCGTGCGGCTCCGGAGTCACCTAGTGCAG,10900 fluorescence intensity (a.u.)
12,TGTTTTCACTTTCCTCTTCAGTCTTCTTCCTTCTTTCGTTCGGAGTCACCTAGTGCAG,9140 fluorescence intensity (a.u.)
13,GTAGTTTTGTGAAATTTACTTTTTTTTTTTTTTTTGATAACGGAGTCACCTAGTGCAG,9770 fluorescence intensity (a.u.)
14,ACCTAGATCCACCTCGTTAGTTTATTTTGTGAGAGTGCTCCGGAGTCACCTAGTGCAG,9140 fluorescence intensity (a.u.)
15,CGATCTTGCCCTGGTTGGTTGGTGGTGGTGGTGGGTTTTGCGGAGTCACCTAGTGCAG,37100 fluorescence intensity (a.u.)
16,AATACTTGCGAGCTCCGATCTCTTCTTCTTCTTCGTGAGCCGGAGTCACCTAGTGCAG,8180 fluorescence intensity (a.u.)
17,AAGCGCCTGGTAGCGGAGAGTGGGAAAGAGCTGGCTGGCGCGGAGTCACCTAGTGCAG,60400 fluorescence intensity (a.u.)
18,TGTCCTTATCATCTTTGATCAAGTTTTTCTCTTTTCCTATCGGAGTCACCTAGTGCAG,9480 fluorescence intensity (a.u.)
19,AAAGTTGGGGTCAGGTGGTTTTGGTTCTGTGTTCAAGGGACGGAGTCACCTAGTGCAG,11500 fluorescence intensity (a.u.)
20,GTTCTCTAGCCGCTTGTGATACTCGCAATCCTAAACCACGCGGAGTCACCTAGTGCAG,8410 fluorescence intensity (a.u.)
21,CTCCCTCGTCTTTCTGCTGGCCACCACCCTCCCCGTCTTCCGGAGTCACCTAGTGCAG,12300 fluorescence intensity (a.u.)
22,TGTTGTTTTTTATGTGTGAACCTCTTTGATCTCAATGCAACGGAGTCACCTAGTGCAG,8510 fluorescence intensity (a.u.)
23,AAAATCTCCTACTAGCTCACTTCACAATGGATCAAACAAACGGAGTCACCTAGTGCAG,8230 fluorescence intensity (a.u.)
24,CCGCCGCCGCCTCCTGCTCCTTCGACCTGCCCCGGCCCCGCGGAGTCACCTAGTGCAG,8870 fluorescence intensity (a.u.)
25,ATTTAGAGTTGACTTTGGTTTATTTTTCATTGAAGTTTATCGGAGTCACCTAGTGCAG,9450 fluorescence intensity (a.u.)
26,AGAAGGAGAAGGCGGGGAGAGGCGGGGCGGCCACGGGAGACGGAGTCACCTAGTGCAG,12500 fluorescence intensity (a.u.)
27,CTCGCCATCTCTGCCGCCGGTCCGCCGCCTCGCTCGCTCGCGGAGTCACCTAGTGCAG,9470 fluorescence intensity (a.u.)
28,TGGCGGATTGATCTGGAGGTGGGCTTGTTGGGGTTGCTGTCGGAGTCACCTAGTGCAG,18200 fluorescence intensity (a.u.)

row,Sequence,binding signal
1,TGGCGGCTCGGTGGCGGAGCTCCGGTGTGGGGTGGTGTGGCGGAGTCACCTAGTGCAG,8140 fluorescence intensity (a.u.)
2,ATCTTCGGTGTACTATTGGGTCATGATTTGACCCATCTAACGGAGTCACCTAGTGCAG,24900 fluorescence intensity (a.u.)
3,AGTTTCGAAATATTTGACGCCGTTGACTTTTTATCAAATGCGGAGTCACCTAGTGCAG,28300 fluorescence intensity (a.u.)
4,AGATTTTTTTGAACTTTCTGTCTGGGTCGGCTGTTTGTGTCGGAGTCACCTAGTGCAG,10500 fluorescence intensity (a.u.)
5,CTTCTCAAGTTCCAACCTTTGCGCTTTCTTATTATCAAAGCGGAGTCACCTAGTGCAG,8550 fluorescence intensity (a.u.)
6,ACTACTTCCTCTGTTTCTAAATATTTGACGACGTTGATTTCGGAGTCACCTAGTGCAG,8050 fluorescence intensity (a.u.)
7,CTGCACCTAAAGCCTTTCAGAAAACTTTTCACCCTGTCAACGGAGTCACCTAGTGCAG,8740 fluorescence intensity (a.u.)
8,TAGCAACTCCGTTCTTTTTCTTCTTTTCTCTCACTCACTCCGGAGTCACCTAGTGCAG,8360 fluorescence intensity (a.u.)
9,TTGAATTGAATTATTATGCTCATCGCTTTCGCATAACCTCCGGAGTCACCTAGTGCAG,8320 fluorescence intensity (a.u.)
10,GATACTCCCTCCATCCATAAATATTTGATGCCGTTGACTTCGGAGTCACCTAGTGCAG,12300 fluorescence intensity (a.u.)
11,TATATTGTCTGTTTTCTCTTGAATCTTTCCTATCCAGTAGCGGAGTCACCTAGTGCAG,8490 fluorescence intensity (a.u.)
12,GACACTAATGTGTGTGAAGGGGAGATTGTTGAATGGTTCCCGGAGTCACCTAGTGCAG,65200 fluorescence intensity (a.u.)
13,TTTTTATACTGTTGGTACATATTCAAATTTGTCAAACATTCGGAGTCACCTAGTGCAG,8960 fluorescence intensity (a.u.)
14,TTCATATTCTTTTTTTTTTCGAGGTCATACTTTTTAATTCCGGAGTCACCTAGTGCAG,12200 fluorescence intensity (a.u.)
15,TATGACGTCGTTGACTTTTTAACCAACGTTTGACCATCGTCGGAGTCACCTAGTGCAG,32900 fluorescence intensity (a.u.)
16,GAGTTGGGTTGGAGTGGTTTGGATCGCTGCTTCACTAGGGCGGAGTCACCTAGTGCAG,27400 fluorescence intensity (a.u.)
17,AACCCATTACATAGCTGCAAGAAACCCAATCTTTCTTTACCGGAGTCACCTAGTGCAG,8420 fluorescence intensity (a.u.)
18,CATGTGTTTGATTTCCTGTTTATATTTTGTTCAGAGTTTCCGGAGTCACCTAGTGCAG,11700 fluorescence intensity (a.u.)
19,TATTGCACCTTTTCTCTATTGTTTTGAATTCAGTGAAGATCGGAGTCACCTAGTGCAG,11600 fluorescence intensity (a.u.)
20,TGTTAAAACACCCTTTTTCACTTTTCTAGCCGTTCACTTTCGGAGTCACCTAGTGCAG,9280 fluorescence intensity (a.u.)
21,GTCCAGTGGACCAACCGGGTCACGGTCTCACGTGCCAAAGCGGAGTCACCTAGTGCAG,8710 fluorescence intensity (a.u.)
22,GATTTTTTCGGACTTGGTCTCGGTCTTTTTGTTTGGTTATCGGAGTCACCTAGTGCAG,10200 fluorescence intensity (a.u.)
23,TACTGTCTGTCAACACACTTCATGATTTCTCATCAAATATCGGAGTCACCTAGTGCAG,10400 fluorescence intensity (a.u.)
24,AAATTATAACGAGGGGTGAGGGGCTAAGAACCTATTTTCGCGGAGTCACCTAGTGCAG,9700 fluorescence intensity (a.u.)
25,GGCTCGTGCACCTGCTCTCGTCTTTTCCACCGCTTTTTTTCGGAGTCACCTAGTGCAG,16800 fluorescence intensity (a.u.)
26,AGATTGGGTTTGGGTGGTGTGAGGATTGATTTGTTTTTTTCGGAGTCACCTAGTGCAG,17800 fluorescence intensity (a.u.)
27,TGGTTTTATGTGTGAGTTGGGGTAGTGGCGTTGGTAGGTTCGGAGTCACCTAGTGCAG,11700 fluorescence intensity (a.u.)
